Assay outcomes: PubChem, National Center for Advancing Translational Sciences (NCATS)
Shown are actives, neighbours in structure and some others; about 7.9% of the full set was active somewhere.
KB-3-1 cytotox: qHTS assay for MDR1-selective chemotherapeutics: Primary screen using the parental adenocarcinoma cell KB-3-1; KB-3-1 viability, CellTiter-Glo ATP luminescence, 72 h; Potency, µM (series often up to 46.1 µM), actives largely listed as cytotoxic; 400,000 compounds, 1.4% hits; also: % is scaled to controls: 0 for no effect and ±100 for the full control effect; nearly all actives have a fitted effect of over 60% in size
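Luminescent ATP read-out (CellTiter-Glo) measures survival of drug-naive KB-3-1 cells after 72 h compound exposure at 37 °C. Titration series was screened from lowest to highest concentration, with DMSO vehicle plates as background controls.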
HT1080-NT tox: qHTS for induction of synthetic lethality in tumor cells producing 2HG: qHTS for the HT-1080-NT fibrosarcoma cell line; AID 686970, 2013; HT-1080-NT fibrosarcoma viability, CellTiter-Glo ATP luminescence, 48 h; Potency, µM (top dose mostly 46.1 µM), for the others: at the highest dose activity, negative = less viability, usual class: cytotoxic; 360,000 compounds, 1.6% hits;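 also: NT is the 2HG producing partner of a matched IDH1 knockdown line; 0% = DMSO-treated cells and -100% = media-only wells without cells; nearly all actives have a fitted effect of over 55% in size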
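A 48-hour cytotoxicity screen used HT-1080-NT cells plated 2 hours before compound delivery. ATP-based CellTiter-Glo luminescence measured viability, normalized to DMSO and no-cell controls.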
HT1080 IDH1KD tx: qHTS for induction of synthetic lethality in tumor cells producing 2HG: qHTS for the HT-1080-IDH1KD cell line. HT-1080 IDH1 knockdown viability, ATP luminescence, 48 h. Potency, µM (top dose mostly 46.1 µM), without a hit: top-dose activity, negative = toxicity, most hits filed as cytotoxic. 360,000 compounds, 2% hits. AID 686971, 2013;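 also: 0% = DMSO wells and -100% = cell-free medium wells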
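Luminescent ATP read-out (CellTiter-Glo, 10 min at room temperature) after 48 h compound exposure at 37 °C gave viability of IDH1-knockdown HT-1080 cells. Activity was normalised to DMSO and cell-free wells, then fitted as concentration-response curves.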
SW480 rereplic: A quantitative high throughput screen for small molecules that induce DNA re-replication in SW480 colon adenocarcinoma cells; SW480 DNA re-replication, Hoechst DNA content imaging, 48 h; Potency, µM (titrated, usually from 46.1 µM), for the others: at the highest dose re-replication activation, hits mostly activators; 340,000 compounds, 1.8% hits; AID 624297, 2012; also: % of control where 0% means no effect; nearly all actives have a fitted effect of over 55% in size
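Per well, 250 cells were exposed to pinned compound for 48 hr. Nuclear DNA was visualised with Hoechst (40 min, 37 C) and total object intensity recorded by fluorescence scanning.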
KB-V1 MDR tox: qHTS assay for MDR1-selective chemotherapeutics: Primary screen using the drug-selected MDR subline cells KB-V1; KB-V1 MDR cells viability, CellTiter-Glo, 72 h; Potency, µM (titrated, usually from 46.1 µM), hits mostly cytotoxic; 400,000 compounds, 3.4% hits; also: % is scaled to controls: 0 for no effect and ±100 for the full control effect; nearly all actives have a fitted effect of over 60% in size
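Readout: CellTiter-Glo luminescence, 10 min after addition. Cells: KB-V1 MDR subline, 72 h at 37 degrees C with compound. Analysis: corrected, normalized data fitted to concentration-effect curves.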
MCF10A rerep: A quantitative high throughput screen for small molecules that induce DNA re-replication in MCF 10a normal breast cells; MCF 10A DNA re-replication, Hoechst nuclear intensity, 48 h; Potency, µM (top dose mostly 46.1 µM), inactives show at the highest dose activity, positive = re-replication, usual class: activators; 350,000 compounds, 2.9% hits; also: % of control where 0% means no effect; nearly all actives have a fitted effect of over 50% in size
An asterisk follows results filed as active; i = inactive; ? = inconclusive; nt = no result shown; [ ] = dose if it differs, or a comment. Calls follow the shape of the dose curve; as a rule, active = well fitted curve in the direction sought with a large enough effect; inconclusive = small, poorly fitted or top-dose-only effect, or another doubt; inactive = no such curve, though single readings can be large; an effect the other way counts as inactive or inconclusive. Potency is read from the fitted curve at half-maximal effect.

SMILES | KB-3-1 cytotox | HT1080-NT tox | HT1080 IDH1KD tx | SW480 rereplic | KB-V1 MDR tox | MCF10A rerep
Cc1ccc(S(=O)(=O)N2CC3(C)CN(S(=O)(=O)c4ccc(C)cc4)CC(C)(C2)C3=O)cc1 | i | -10.1% | -25.2% | 7.2% | 0.731µM* | 5.8%
COC(C[C@H]1O[C@H]1C(=O)COCc1ccccc1)OC | i | 3.0% | -1.0% | ? | i | -0.6%
CC(Nc1nc(-c2ccccc2F)nc2ccccc12)c1ccccc1 (stereo not given) | i | -16.1% | -4.4% | 6.7% | i | ?
CCC/C=C/c1ccc(CN2C(C)C(=O)N(Cc3cn(CCC4OCCCO4)nn3)CCS2(=O)=O)cc1 (stereo not given) | i | -18.9% | -14.5% | nt | i | nt
Cc1nnn(C23CC4CC(CC(CC(=O)Nc5ccc(C)c(Cl)c5)(C4)C2)C3)n1 | i | -4.3% | -13.3% | -1.4% | 7.31µM* | 15.5%
COc1ccccc1OCCCCN1CCN(c2ccccc2OC)CC1 | i | -15.2% | -11.0% | 2.8% | i | 10.7%
CCOc1ccc(C(=O)C(C)OC(=O)C2CCN(c3ccc(C(F)(F)F)cn3)CC2)cc1 (stereo not given) | ? | -13.6% | -10.6% | 1.3% | ? | 10.3%
CC1CCc2noc(NC(=O)c3ccccc3[N+](=O)[O-])c2C1 (stereo not given) | i | nt | nt | nt | i | nt
CCOc1ccc(C2C=C(c3cccc(OC)c3)Nc3nnnn32)cc1 (stereo not given) | i | nt | nt | nt | i | nt
Nc1ccccc1C(=O)NC(=O)Nc1ccc(Oc2ncc(Br)cn2)c(Cl)c1 | 0.206µM* | ? | ? | 0.517µM* | 0.13µM* | ?
COCOc1ccc(/C=C2/Oc3cc(OCOC)cc(OCOC)c3C2=O)c(OCOC)c1 | i | -0.9% | 2.5% | ? | i | 6.51µM*
CC1=C(C(=O)N2CCCCCC2)CC(CC(=O)NCCc2ccccn2)C(=O)N1Cc1ccc(C(C)(C)C)cc1 (stereo not given) | i | -1.0% | ? | nt | ? | nt
Cc1ccc(C)c(-n2c(-c3csc(C)c3)n[nH]c2=S)c1 | i | ? | 10µM* | ? | 18.4µM* | 18.5%
O=C(COc1ccc(Cl)cc1Br)NC(=O)NC1CCCC1 | i | 1.8% | -1.4% | -2.3% | i | 14.2%
Cc1cc(S(=O)(=O)NCC(c2ccccc2)c2ccccc2)ccc1-n1cnnn1 | i | -11.1% | -10.8% | -7.6% | 18.4µM* | 3.7%
O=C(Nc1ncc(S(=O)(=O)c2ccc([N+](=O)[O-])cc2)s1)c1cccnc1 | i | ? | 23.1µM* | ? | i | ?
O=C(Nc1ccc(Cl)cc1)Nc1ccccc1NS(=O)(=O)c1cccs1 | i | ? | ? | -2.2% | i | 18.4µM*
Cc1c(C(=O)c2no[n+]([O-])c2C(=O)c2cnn(C)c2C)cnn1C | ? | ? | ? | ? | i | 11.2µM*
CCOCCn1c(SCc2ccccc2)nc2c1c(=O)[nH]c(=O)n2C | i | 0.0% | -8.9% | -3.3% | i | -1.5%
COc1ccccc1-n1cnc2cc(NCc3cccs3)ccc21 | 1.16µM* | 3.66µM* | 2.06µM* | 2.06µM* | ? | 1.46µM*
O=C(NCC1COc2ccccc2O1)c1cccc(S(=O)(=O)N2CCCCC2)c1 (stereo not given) | ? | -8.6% | -0.5% | 3.3% | i | 3.4%
O=C(O)c1ccc2c(c1)C(=O)N(c1cccc(C(=O)/C=C/c3ccccc3)c1)C2=O | i | ? | ? | 1.6% | i | 18.4µM*
Cc1ccc(C(=O)c2cc([N+](=O)[O-])ccc2N2CCCCC2)cc1 | i | 0.82µM* | 0.92µM* | 0.581µM* | ? | ?
Cc1ccc(-c2noc(CCC(=O)NCCCN3CCN(c4ccc(F)cc4)CC3)n2)cc1 | ? | 23.1µM* | -11.8%[9.24 µM] | ? | 13µM* | 7.3%
CCOc1cc(C(=O)N/N=C/C2CC=CCC2)cc(OCC)c1OCC (stereo not given) | i | -1.1% | -15.7% | 23.1µM* | i | ?
SMILES | KB-3-1 cytotox | HT1080-NT tox | HT1080 IDH1KD tx | SW480 rereplic | KB-V1 MDR tox | MCF10A rerep
CC1=C(C(=O)N(C)C)C(c2ccc(Cl)c(Cl)c2)NC(=O)N1 (stereo not given) | i | 14.9% | 13.8% | -1.1% | i | -3.2%
COc1ccccc1CNC(=O)Cc1csc(NC(=O)Nc2ccccc2OC)n1 | i | 6.6% | 2.4% | 1.7% | ? | ?
O=C(Nc1nc(-c2ccccc2)cs1)c1cccc([N+](=O)[O-])c1 | i | -8.8% | -13.5% | -2.3% | 23.1µM* | ?
CCN(Cc1ccccc1)C(=O)Cn1cc(S(=O)(=O)NC)c(S(=O)(=O)NC)c1 | i | 3.2% | 8.8% | -10.8% | i | -7.8%
CCN(CC)c1nc2ccccc2nc1C(C#N)C(=O)NCCc1ccccc1 (stereo not given) | i | -2.6% | 0.6% | ? | i | 18.4µM*
CCOC(=O)c1cc(-c2ccc(OC)cc2)nn1Cc1ccccc1 | i | nt | nt | nt | i | nt
CCC(=O)c1ccc(/C=C/c2nc3ccccc3n2C)o1 | i | -21.5% | -5.7% | 18.4µM* | i | 8.2µM*
C=CCc1cc(C(=O)N2CCCCC2)ccc1O | ? | -0.2% | -2.3% | 0.8% | 20.6µM* | -0.9%
Cc1ccc(NC(=O)C2CCC(CNS(=O)(=O)c3cccc4nsnc34)CC2)c(Cl)c1 (stereo not given) | i | nt | nt | nt | i | nt
COc1ccc(C(CNC(=O)c2cccc(S(=O)(=O)N3CCCc4ccccc43)c2)N(C)C)cc1 (stereo not given) | ? | -4.1% | ? | ? | 2.31µM* | 17.0%
CC(=O)Nc1ccc(NC(=O)CSc2ncc(C(=O)Nc3ccccc3)c(=O)n2C)cc1 | ? | ? | 14.6µM* | -14.9% | i | ?
CCC1(C)Cc2ccccc2-c2nc(SCC(N)=O)[nH]c(=O)c21 (stereo not given) | i | -6.7% | -16.7% | 51.1% | i | 5.0%
CCCCOc1ccc(/C=N/Nc2cc(N3CCOCC3)nc(C)n2)cc1 | i | 1.1% | -3.1% | -6.5% | i | -0.9%
CCOC(=O)[C@]12CCC=C1N(Cc1ccc(Cl)cc1Cl)C(=O)[C@H](CC(=O)NCc1cccc(C(F)(F)F)c1)C2 | ? | ? | ? | nt | 20.6µM* | nt
C[C@H](O)[C@@H]1C(=O)N2CCc3c([nH]c4ccccc34)[C@@H]2C[C@@H]1N(C)C(=O)Nc1cc(Cl)cc(Cl)c1 | ? | 16.4µM* | ? | nt | i | nt
COc1ccc2nc(C(F)(F)Cl)c(C#N)c(N)c2c1 | i | -9.6% | -18.2% | ? | i | ?
